In the supplement of paper PMC12350171:
Where a name gives a salt, the structure may show the parent alone. Values without a mark were called inactive.

Columns and labels:
Settings in all cases: 20 µM
[1] = system: Salmonella enterica typhimurium; test: growth AUC normalised to DMSO control (fraction of control); higher = less growth inhibition, active = hit call of the paper
Summary of the method: (§1)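 After two anaerobic passages, pathogens were added at a starting OD578 of 0.01 to pre-reduced mGAM plates holding compound at 20 μM with 1% DMSO; hemin and NAD were supplemented for Haemophilus parainfluenzae. Sealed with breathable membranes, plates were read at OD578 hourly for 24 h, in three biological replicates. The trapezoidal rule, applied up to the exponential-to-stationary transition, gave the growth-curve AUC, which was normalised to DMSO controls on the same plate.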

Shigella flexneri = test: as above
Summary of the method: as §1

Vibrio cholerae = test: as above
Summary of the method: as §1

[2] = system: Yersinia pseudotuberculosis; test: as above
Summary of the method: as §1

P. vulgatus RND KO = test: growth AUC normalised to DMSO control (median) (fraction of control); higher = less growth inhibition, active = hit call of the paper
Summary of the method: (§2)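 Area under the growth curve, calculated by the trapezoidal rule up to entry into stationary phase, was normalised to vehicle wells on the same plate. Strains had been passaged twice overnight without oxygen and then grown in mGAM in 96-well plates from OD578 0.01, each with an approved-drug library compound at 20 μM in 1% DMSO. OD578 was read hourly over 24 h in an anaerobic incubator, and the median of three biological replicates is given.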

P. vulgatus WT = test: as above
Summary of the method: as §2

[3] = system: S. enterica typhimurium WT; test: as above
Summary of the method: as §2

[4] = system: S. enterica typhimurium tolC KO; test: as above
Summary of the method: as §2
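Wherever growth AUC normalised to DMSO control (median) is given: active when median AUC fell below 0.1.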

| SMILES | growth AUC normalised to DMSO control [1] | growth AUC normalised to DMSO control (Shigella flexneri) | growth AUC normalised to DMSO control (Vibrio cholerae) | growth AUC normalised to DMSO control [2] | growth AUC normalised to DMSO control (P. vulgatus RND KO) | growth AUC normalised to DMSO control (P. vulgatus WT) | growth AUC normalised to DMSO control [3] | growth AUC normalised to DMSO control [4] |
| --- | --- | --- | --- | --- | --- | --- | --- | --- |
| c1ccc(CC2=NCCN2)cc1 [Tolazoline hydrochloride] | 1.01 | 1.02 | 1.02 | 1.01 | 1.02 | 1.07 | 0.987 | 1.01 |
| Nc1ccc(C(=O)O)c(O)c1 [Aminosalicylic acid] | 1.03 | 1.01 | 0.988 | 0.962 | 1.02 | 1 | 1.01 | 1.01 |
| C=CCSCC1Nc2cc(Cl)c(S(N)(=O)=O)cc2S(=O)(=O)N1 (stereo not given) [Althiazide] | 1.04 | 1.08 | 1.03 | 0.985 | 1.04 | 1.08 | 1.01 | 1.01 |
| CC1=Nc2ccc(Cl)cc2S(=O)(=O)N1 [Diazoxide] | 1.01 | 1.03 | 1.02 | 0.999 | 1.04 | 1.01 | 1.01 | 0.989 |
| COC(=O)Nc1nc2cc(C(=O)c3cccs3)ccc2[nH]1 [Nocodazole] | 1.01 | 1.02 | 0.979 | 1 | 1.01 | 1.02 | 1.01 | 0.975 |
| NC(=O)N1c2ccccc2CC(=O)c2ccccc21 [Oxcarbazepine] | 0.971 | 0.952 | 0.981 | 0.992 | 0.989 | 0.995 | 0.999 | 1 |
| CNC(=C[N+](=O)[O-])NCCSCc1ccc(CN(C)C)o1 [Ranitidine hydrochloride] | 1 | 1 | 1.01 | 1.01 | 1.01 | 0.985 | 1.02 | 1.01 |
| COC(=O)C1=C(C)NC(C)=C(C(=O)OC)C1c1ccccc1[N+](=O)[O-] [Nifedipine] | 1 | 0.997 | 0.971 | 1 | 0.987 | 0.996 | 1.01 | 0.994 |
| O=C(NCCNCC(O)COc1ccc(O)cc1)N1CCOCC1 (stereo not given) [Xamoterol hemifumarate] | 0.969 | 0.945 | 0.98 | 0.993 | 0.991 | 0.982 | 1.01 | 0.99 |
| C#C[C@]1(O)CC[C@H]2[C@@H]3[C@H](C)CC4=C(CCC(=O)C4)[C@H]3CC[C@@]21C [Tibolone] | 0.999 | 0.971 | 0.974 | 1 | 0.963 | 0.994 | 1 | 0.986 |
| C=C[C@H]1CN2CC[C@H]1C[C@@H]2[C@@H](O)c1ccnc2ccc(OC)cc12 [Quinidine hydrochloride monohydrate] | 0.991 | 0.996 | 0.985 | 0.991 | 0.998 | 1.03 | 0.99 | 0.997 |
| CCS(=O)(=O)CCn1c([N+](=O)[O-])cnc1C [Tinidazole] | 1.01 | 0.99 | 1 | 0.971 | 0.0183 (active) | 0.0185 (active) | 1 | 0.995 |
| CS(=O)(=O)Nc1ccc([N+](=O)[O-])cc1Oc1ccccc1 [Nimesulide] | 0.985 | 0.953 | 0.907 | 0.984 | 0.983 | 0.979 | 0.988 | 0.984 |
| COc1c2occc2c(OC)c2c(=O)cc(C)oc12 [Khellin] | 1 | 1.05 | 0.983 | 1.01 | 1 | 1.02 | 1.02 | 0.985 |
| NCCCC(O)(P(=O)(O)O)P(=O)(O)O [Alendronate sodium] | 1.03 | 1.05 | 1.1 | 1.02 | 1.05 | 1.06 | 1 | 0.99 |
| CC(C)NCC(O)c1ccc2ccccc2c1 (stereo not given) [Pronethalol hydrochloride] | 0.991 | 1 | 0.999 | 0.982 | 1 | 1.01 | 0.994 | 0.989 |
| Cc1ccc(Cl)c(Nc2ccccc2C(=O)O)c1Cl [Meclofenamic acid sodium salt monohydrate] | 1 | 0.954 | 0.891 | 0.981 | 0.859 | 0.903 | 1.01 | 1.01 |
| NS(=O)(=O)c1cc(C2(O)NC(=O)c3ccccc32)ccc1Cl (stereo not given) [Chlorthalidone] | 1 | 0.989 | 0.995 | 0.994 | 1 | 0.986 | 1 | 0.998 |
| CCN(CC)CCOC(=O)C(c1ccccc1)c1ccccc1 [Adiphenine hydrochloride] | 0.974 | 0.99 | 1.01 | 1 | 1.03 | 1.03 | 0.995 | 1 |
| CCOC(=O)[C@@](C)(N)Cc1ccc(O)c(O)c1 [Methyldopate hydrochloride] | 0.999 | 1.04 | 1.06 | 1.02 | 0.964 | 1.02 | 1.01 | 1.02 |
| CCOC1O[C@H]([C@@H](COCc2ccccc2)OCc2ccccc2)[C@H](OCc2ccccc2)[C@H]1O (stereo not given in full) [Tribenoside] | 1 | 1.01 | 1 | 0.988 | 0.946 | 0.987 | 1.01 | 0.959 |
| C[C@H](N)[C@H](O)c1cccc(O)c1 [Metaraminol bitartrate] | 0.992 | 0.972 | 0.984 | 1.01 | 0.993 | 0.989 | 0.994 | 1 |
| CN(Cc1ccc(C(C)(C)C)cc1)Cc1cccc2ccccc12 [Butenafine hydrochloride] | 0.974 | 0.968 | 0.926 | 0.99 | 0.967 | 0.96 | 0.995 | 0.957 |
| OCCN1CCN(CCCN2c3ccccc3C=Cc3ccccc32)CC1 [Opipramol dihydrochloride] | 0.981 | 0.962 | 0.961 | 0.996 | 1.01 | 1.01 | 1 | 0.968 |
| CN1CCCC(n2nc(Cc3ccc(Cl)cc3)c3ccccc3c2=O)CC1 (stereo not given) [Azelastine hydrochloride] | 1.01 | 0.989 | 0.932 | 0.969 | 1.01 | 1 | 1 | 0.935 |
| CCCCOC(=O)c1ccc(O)cc1 [Butylparaben] | 1.01 | 0.969 | 0.896 | 0.962 | 0.974 | 1 | 0.994 | 0.953 |
| CC(C(=O)O)c1ccc(-c2ccccc2)c(F)c1 (stereo not given) [Flurbiprofen] | 0.986 | 0.98 | 0.96 | 0.985 | 0.994 | 0.991 | 0.995 | 0.977 |
| CC(=O)O[C@H]1C(=O)[C@@]2(C)[C@H]([C@H](OC(=O)c3ccccc3)[C@]3(O)C[C@H](OC(=O)[C@H](O)[C@@H](NC(=O)c4ccccc4)c4ccccc4)C(C)=C1C3(C)C)[C@]1(OC(C)=O)CO[C@@H]1C[C@@H]2O [Paclitaxel] | 1.02 | 1.01 | 1.02 | 0.998 | 0.881 | 0.8 | 1.01 | 1.02 |
| CC(=O)OCC1=C(C(=O)O)N2C(=O)[C@@H](NC(=O)Cc3cccs3)[C@H]2SC1 [Cephalothin sodium salt] | 0.00459 (active) | 0.025 (active) | 0.0489 (active) | 0.0158 (active) | 0.00752 (active) | 0.0068 (active) | 0.00336 (active) | 0.00338 (active) |
| Cc1cc2cc3c(C)cc(=O)oc3c(C)c2o1 [Trioxsalen] | 0.994 | 1.03 | 0.996 | 0.995 | 1.03 | 1.02 | 0.996 | 0.955 |
